The nature of assay [1]: qHTS of pediatric cancer cell lines to identify multiple opportunities for drug repurposing: Primary screen for control Hh wild type fibroblast cells (AID 1347106).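 Also: series mostly up to about 46 µM; a drop in luminescence marks cytotoxicity and a rise apparent proliferation; nearly all actives have a fitted effect of over 55% in size.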 Summed up:
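Cells (500-1,000/well) in growth media were settled 5 h at 37 degrees C, then given compounds for 48 h. Viability was read as CellTiter-Glo luminescence. Primary runs used MIPE at 11 points (0.78 nM-46 µM) and NPC at 8 points (0.59 nM-46 µM); follow-ups used 11 points.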
Background: qHTS replaces the single test concentration by a dilution series.

Assay [2] is described as follows: qHTS of pediatric cancer cell lines to identify multiple opportunities for drug repurposing: Primary screen for Rh30 cells (AID 1347107). Also: series mostly up to about 46 µM; nearly all actives have a fitted effect of over 75% in size. Summed up:
(§1)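 Cells (500-1,000/well) rested 5 h, then received compounds for 48 h; metabolically active cells were measured by CellTiter-Glo luminescence. Final concentrations spanned up to 46 µM (MIPE, 11-point) or 0.59 nM-46 µM (NPC, 8-point) in primary screens, 11-point in follow-ups.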

Assay [3] can be described thus: qHTS of pediatric cancer cell lines to identify multiple opportunities for drug repurposing: Primary screen for Rh41 cells (AID 1347108).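 Also: series mostly up to about 46 µM; luminescence drop marks cytotoxic hits; nearly all actives have a fitted effect of over 70% in size.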 Summed up:
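Plated cells (500-1,000 per well, growth media) were allowed to settle for 5 hours, treated with compound dilutions for 48 hours, then lysed with CellTiter-Glo for 15 min at room temperature before luminescence reading.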

Assay [4] is described as follows: qHTS of pediatric cancer cell lines to identify multiple opportunities for drug repurposing: Confirmatory screen for NB1643 cells (AID 1347109). Also: potency is read from the fitted curve at half-maximal effect; nearly all actives have a fitted effect of over 45% in size. Put shortly:
as §1

The nature of assay [5]: qHTS of pediatric cancer cell lines to identify multiple opportunities for drug repurposing: Confirmatory screen for A673 cells (AID 1347110).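 Also: potency is read from the fitted curve at half-maximal effect; cells exposed to compound for 48 h before the viability read; nearly all actives have a fitted effect of over 65% in size.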 Summed up:
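A673 cells at 500-1,000 cells/well were dosed 5 h after plating, in dilution series up to 46 uM final; primary runs used 8 or 11 points and confirmatory runs used 11 points. Viability was read by CellTiter-Glo luminescence after 48 h, against DMSO and 2.3 uM bortezomib controls.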

The nature of assay [6]: qHTS of pediatric cancer cell lines to identify multiple opportunities for drug repurposing: Confirmatory screen for SK-N-MC cells (AID 1347111).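 Also: potency is read from the fitted curve at half-maximal effect; cells exposed to compound for 48 h before the readout; nearly all actives have a fitted effect of over 70% in size.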 Summed up: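 Seed 500-1,000 cells/well; rest 5 h at 37 degrees C. Pin-transfer compounds, 11-point titration. Incubate 48 h. Add CellTiter-Glo, 15 min RT, read luminescence.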
Assay [7] in a line: qHTS of pediatric cancer cell lines to identify multiple opportunities for drug repurposing: Confirmatory screen for LAN-5 cells (AID 1347113). Also: potency is read from the fitted curve at half-maximal effect; nearly all actives have a fitted effect of over 65% in size. Put shortly:
as §1

Assay [8] is described as follows: qHTS of pediatric cancer cell lines to identify multiple opportunities for drug repurposing: Confirmatory screen for SJ-GBM2 cells (AID 1347116). Also: potency is read from the fitted curve at half-maximal effect; nearly all actives have a fitted effect of over 60% in size. Put shortly:
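Viability measured as metabolically active cells via CellTiter-Glo luminescence following 48 hours of compound exposure, 11-point dilutions in confirmatory testing. 500-1,000 cells/well plated 5 hours before dosing; controls were DMSO and 2.3 µM bortezomib.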

Assay [9] can be described thus: qHTS of pediatric cancer cell lines to identify multiple opportunities for drug repurposing: Confirmatory screen for BT-37 cells (AID 1347117). Also: potency is read from the fitted curve at half-maximal effect; nearly all actives have a fitted effect of over 55% in size. Put shortly: as §1
Assay [10] can be described thus: qHTS of pediatric cancer cell lines to identify multiple opportunities for drug repurposing: Confirmatory screen for TC32 cells (AID 1347118).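 Also: potency is read from the fitted curve at half-maximal effect; cells exposed to compound for 48 h before the read; nearly all actives have a fitted effect of over 65% in size.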 Summed up: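 qHTS, TC32, 48 h drug treatment, CellTiter-Glo luminescence as a proxy for metabolically active cells; primary top concentration 46 µM (MIPE 11-pt, NPC 8-pt); confirmatory 11-pt.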
The nature of assay [11]: qHTS of pediatric cancer cell lines to identify multiple opportunities for drug repurposing: Confirmatory screen for control Hh wild type fibroblast cells (AID 1347121). Also: nearly all actives have a fitted effect of over 70% in size. Summed up: as §1
A short description of assay [12]: qHTS of pediatric cancer cell lines to identify multiple opportunities for drug repurposing: Confirmatory screen for U-2 OS cells (AID 1347122). Also: nearly all actives have a fitted effect of over 65% in size. Summed up:
as §1

Assay [13] is described as follows: qHTS of pediatric cancer cell lines to identify multiple opportunities for drug repurposing: Confirmatory screen for RD cells (AID 1347124). Summed up:
as §1

A short description of assay [14]: qHTS of pediatric cancer cell lines to identify multiple opportunities for drug repurposing: Confirmatory screen for Rh30 cells (AID 1347126). Also: potency is read from the fitted curve at half-maximal effect; nearly all actives have a fitted effect of over 55% in size. Summed up:
as §1

Assay [15] in a line: qHTS of pediatric cancer cell lines to identify multiple opportunities for drug repurposing: Confirmatory screen for Saos-2 cells (AID 1347127). Also: potency is read from the fitted curve at half-maximal effect; nearly all actives have a fitted effect of over 60% in size. Put shortly:
as §1

Results on 3 compounds are retold here after PubChem BioAssay (NCATS).

Each structure is given as a SMILES string. Records with an inconclusive call do not appear. Calls of active or inactive are those of the source. Calls follow the shape of the dose curve; as a rule, active = well fitted curve in the direction sought with a large enough effect; inconclusive = small, poorly fitted or top-dose-only effect, or another doubt; inactive = no such curve, though single readings can be large; an effect the other way counts as inactive or inconclusive.

Regarding `Cc1cccc(C)c1NC(=O)CN1CCCCCC1`, the Potency result in [1], in assay [2] and in [3] was “inactive” throughout.

As to `NC(=O)c1ccccc1O`, the Potency result in assay [1], in assay [2] and in [3] was “inactive” throughout.

In the case of `Nc1nc(Cl)nc2c1ncn2[C@@H]1O[C@H](CO)[C@@H](O)[C@@H]1F`, the Potency entry in [1], in assay [2], in [3], in assay [11], in assay [12] and in [13] was “inactive” in each case. Also, the Potency in [4] was 1.47 µM (active); in assay [5] it was 1.04 µM (active); in assay [6], 92.8 nM (active); in [7], 1.65 µM (active); in [8] it was 233 nM (active); in assay [9], 329 nM (active). Also, the Potency was 369 nM (active) in assay [10], 5.22 µM (active) in assay [14] and 465 nM (active) in [15].
